Screens as filed in PubChem BioAssay.
MenB inh: blocks the Mycobacterium tuberculosis MenB enzyme; inhibition, % (concentration not given with the values); AID 540299; MenB enzyme assay, absorbance read-out; 100,000 tested, 0.43% active; P9WNP5; in the data active = inhibition above about 21%, passing the limit was not always enough
Target sequence (P9WNP5 whole entry, looked up): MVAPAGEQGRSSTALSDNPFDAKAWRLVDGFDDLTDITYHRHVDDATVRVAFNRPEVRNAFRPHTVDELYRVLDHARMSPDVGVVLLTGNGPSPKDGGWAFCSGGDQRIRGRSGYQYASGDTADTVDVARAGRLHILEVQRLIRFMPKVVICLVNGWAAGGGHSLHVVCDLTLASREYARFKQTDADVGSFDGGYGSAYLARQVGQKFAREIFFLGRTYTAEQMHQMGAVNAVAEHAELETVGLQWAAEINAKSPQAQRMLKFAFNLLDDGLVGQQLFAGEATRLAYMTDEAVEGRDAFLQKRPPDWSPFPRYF
AID504770: growth inhibitors of E. coli YBA685 in a screen for V. cholerae RctB (chromosome II replication) inhibitors | z-score (concentration not given with the values) | E. coli YBA685 rctB-dependent plasmid, OD600 growth, 3 h; active compounds read low | 130,000 tested, 0.27% active; in the data active = z-score below about -2, passing the limit was not always enough
PV pol inh: poliovirus RNA polymerase inhibition. % elongation, % (compound at 16.7 µg/mL). poliovirus polymerase elongation, fluorescence polarization; active compounds read low. AID 588519. P03300. 150,000 tested, 0.66% active; in the data active = % elongation below about 90%
MbtI inh: MbtI salicylate synthase inhibition. P9WFX0. purified MbtI enzyme, fluorescence intensity read-out. inhibition, % (no concentration beside the values). 100,000 tested, 0.89% active; in the data active = inhibition mostly above about 56%, no sharp cut-off; inactive = mostly below about 77%
* hit, by the source's call; / = no result given. Only some compounds are listed: those with a hit (about 1.4% of all), similar ones and a draw of the others.

SMILES	MenB inh	AID504770	PV pol inh	MbtI inh
Cc1ccc(-n2c(C)cc(P(=S)(N3CCOCC3)N3CCOCC3)c2C)c(C)c1	-133	-0.3	92	69*
O=C(NC1CCN(Cc2ccccc2)CC1)c1ccc(Cn2c(=O)c3ccccc3n(Cc3ccc(F)cc3)c2=O)cc1	/	/	104	/
Cc1cccc2nc(-c3ccc(N(C)C)cc3)c(NCCC(C)C)n12	-103	-0.1	100	17
S=c1[nH]c2c(s1)sc1ccccc12	-83	0.45	102	91*
O=C(O)C(CO)c1ccccc1 (stereo unspecified)	26*	0.1	98	0
COC(=O)CN1C(=O)Cc2ccccc2C1=O	/	-0.2	/	/
CC1Cc2scc[n+]2-c2ccccc2N1C=O (stereo unspecified)	100*	-0.55	105	/
O=C(CSC1=NCCc2ccccc21)c1ccccc1Cl	-18	1.3	68*	17
CS(=O)(=O)NCC(c1ccc2c(c1)OCO2)N1CCN(c2ccccc2)CC1 (stereo unspecified)	-11	-0.7	99	-11
Clc1nc(Cl)nc(Nc2ccccc2)n1	-3	0.65	87*	/
CN(C)CCCN1C(=O)C(=O)/C(=C(/O)c2ccc(S(=O)(=O)N(C)C)cc2)C1c1ccccc1 (stereo unspecified)	5	-0.05	101	8
Cc1[nH]c(=S)n(C2CCCCC2)c1C	-16	-0.35	101	35
S=c1[nH]nc(Nc2cccc(Br)c2)s1	-32	-0.35	102	98*
N#Cc1c(Cl)nc(N2CCOCC2)c(Cl)c1Cl	-20	-0.1	104	-9
CC1Cc2ccccc2N1C(=O)/C=C/c1cccc(F)c1 (stereo unspecified)	-5	0.1	98	14
C=CCN1C(=O)NC(=O)/C(=C\c2ccc(O)c(O)c2)C1=O	-50	0.9	101	20
COC(=O)CSc1ncc(C#N)c(N)n1	17	1.5	102	34
CCN(CC)C(=O)CN1C(=O)COCC1=O	26*	0.05	99	-9
O=C(O)C1CCCN(S(=O)(=O)Cc2ccccc2)C1 (stereo unspecified)	18	-1.1	102	-6
COC(=O)c1c(NC(=O)CCCOc2cccc(C)c2)sc2c1CCC2	/	/	101	/
Cc1cc(C)c(C#N)c(=O)[nH]1	-19	0.95	111	99
O=C(C1=CC=CN2CCS(=O)(=O)N=C12)N1CCN(c2ccccn2)CC1	-9	0.45	100	5
Cc1ccc(NC(=O)c2c(C)nc3sc(C(=O)NC4CCCC4)c(N)c3c2-c2cccnc2)c(C)c1	/	-0.45	/	/
CC1=CC(=O)C(CCCC2=CC(=O)C=CC2=O)=CC1=O	0	0.45	102	100*
O=C(Nc1ccccc1C(=O)O)c1ccccc1	/	-0.1	/	55*
SMILES	MenB inh	AID504770	PV pol inh	MbtI inh
CC[n+]1c(-c2ccccc2)c2cc(N)ccc2c2ccc(N)cc21	12	-0.05	75*	4
Nn1cnnc1SCc1ccccc1Oc1ccccc1	1	-0.6	101	0
O=C(NCc1noc2ccccc12)N1CCCCC1	12	0.85	104	-2
CSC1=NC(C)(C)Cc2c(C)cccc21	0	-0.65	90*	/
COc1cc(Cl)c(NS(=O)(=O)c2ccc(-c3cnc(C4CC4)o3)cc2)c(OC)c1	/	/	87*	/
Cc1cc2occ(CC(=O)OCC(=O)c3ccc4c(c3)NC(=O)CO4)c2cc1C	-16	2.2	106	-10
O=c1[nH]c(-c2cccnc2)nc2ccccc12	/	2	/	/
c1ccc2sc(SN3CCOCC3)nc2c1	-3	-0.5	104	84*
O=C(NC1CCN(Cc2ccccc2)CC1)c1ccc(Cn2c(=O)c3ccccc3n(Cc3ccc(Cl)cc3)c2=O)cc1	/	/	99	/
CC1COc2c(N3CCN(C)CC3)c(F)cc3c(=O)c(C(=O)N4CCN(c5ncccn5)CC4)cn1c23 (stereo unspecified)	-24	0	101	26
Cc1cccc(-c2nnc(C3CCN(S(=O)(=O)Cc4ccccc4)CC3)o2)c1	-63	-0.5	98	72*
O=C1C(Sc2ncn[nH]2)=C/C(=N/S(=O)(=O)c2ccc(F)cc2)c2ccccc21	-6	-1.2	88*	98
COC(=O)c1c(NC(=O)COc2ccc(C(C)C)cc2)sc2c1CCCC2	/	/	104	/
O=C1c2ccccc2C(=O)c2c1oc1c3c(ccc21)OCN(CCCN1CCOCC1)C3	-14	-0.8	86*	-3
O=S(=O)(NCc1ccco1)c1ccc(F)c(F)c1	/	0.45	101	-8
CN(C)S(=O)(=O)c1cccc(-c2nnc3n2N=C(c2ccccc2)C(CC(=O)O)S3)c1 (stereo unspecified)	0	-0.6	75*	99*
O=C(Nc1ccccc1Cl)c1cc2c(s1)CCC2	/	-1.5	102	4
CCN(CC)CCNCc1ccc(-c2ccccc2)o1	33*	-0.2	102	11
O=C(O)CSCC(=O)Nc1cccc2ccccc12	36*	0.4	100	11
Clc1ccc2nc(-c3cccs3)cn2c1	/	-0.15	/	/
NC(=O)C1CCN(C2CC(=O)N(Cc3ccc4c(c3)OCO4)C2=O)CC1 (stereo unspecified)	-39	0.75	103	86*
CCc1cccc(NC(=O)/C=C/c2ccco2)c1	2	-1.1	105	78*
CC1CCN(Cc2ccc(NC(=O)Nc3cn(C)c(=O)c4ccccc34)cc2)CC1	-11	-0.4	101	-29
NC(=O)C1CCN(C(c2ccc(F)cc2)c2nnc(-c3ccccc3)o2)CC1 (stereo unspecified)	-12	0.5	102	-19
Cc1c(CNCCc2c[nH]c3ccccc23)c(C(=O)O)c(C)n1Cc1ccc(F)cc1Cl	-14	-1.2	102	-8
SMILES	MenB inh	AID504770	PV pol inh	MbtI inh
CN(C)S(=O)(=O)c1ccc(N2CCCC2)c(C(=O)OCc2nc3ccsc3c(=O)[nH]2)c1	-20	0.65	105	11
CCOC(=O)c1ccc(NC(=O)NC(C)c2ccc3c(c2)OCO3)cc1 (stereo unspecified)	-8	-0.45	104	15
CN(CCNC(=O)c1cc2c(=O)n(C)c3ccccc3c2s1)Cc1ccccc1	-13	0.05	103	1
CCC(CC)NC(=O)CSc1nnc(-c2ccc(C)cc2)n1N	-39	-0.5	78*	92
O=C(Nc1nnc(C(F)(F)F)s1)c1ccccc1	-34	-0.65	100	92*
CCN(CC)c1cc(-c2cccs2)nc(SCC(=O)c2cccs2)c1C#N	-5	1.9	77*	/
CN(C)Cc1ccccc1CNC(=O)c1cc(Cl)nc(Cl)c1	-5	0.1	103	4
CCS(=O)c1ccccc1C(=O)NCc1ccc(C)cc1 (stereo unspecified)	-28	-0.75	100	100*
CCC(CN1CCOCC1)NS(=O)(=O)c1cc2[nH]c3c(c2cc1C)C(=O)CC(C)(C)C3 (stereo unspecified)	-34	1.1	101	-13
Cc1nc2ccccc2nc1SCC(=O)Nc1ccccc1	/	-0.65	103	-7
Nc1cccc2c1C(=O)N(C(=O)c1ccc3c(c1)S(=O)(=O)N=C1CCCCCN13)C2=O	-32	-0.05	58*	-1
Cc1ccc2nc(NCc3ccccc3)[nH]c2c1	4	-2.2*	102	-11
OCCSc1n[nH]c(-c2ccccc2)n1	6	0.15	100	-38
COc1ccc2c(c1)cc1n2CCN=C1N	-5	-1.3	89*	/
CCSc1nnc2n(CC)c3ccccc3n12	-21	-1.7	103	5
O=C(COC(=O)c1ccc2c(c1)S(=O)(=O)N=C1CCCCCN12)Nc1cccc2nsnc12	-13	-0.4	98	33
O=S(=O)(/N=c1/cc(-c2ccccc2)ss1)c1ccccc1	-2	-0.3	100	/
O=C(c1cc(O)ccc1O)c1coc2ccc(O)cc12	13	0.55	101	100*
Cc1nc(-c2ccc3[nH]c(=O)oc3c2)cs1	-13	-1.8	74*	97*
NC(=S)Nc1ccc(C(=O)O)cc1	-79	0.15	81*	92
O=C(NCc1ccco1)C(c1ccccc1)N(Cc1ccco1)C(=O)Cn1nnc2ccccc21 (stereo unspecified)	34*	-0.5	102	1
CC(C)CCn1nnnc1CN1CCN(Cc2ccc3c(c2)OCO3)CC1	-35	0.2	103	-6
